From PubChem BioAssay
NALP1 yeast inh – NALP1 inhibition; 280,000 compounds, 0.61% hits; S. cerevisiae NALP1/ASC/caspase-1 growth, X-gal OD620, 72 h; inhibition, % at 10 µM; AID 2071; in the data active = inhibition mostly above about 24%, no sharp cut-off; inactive = mostly below about 32%
tim10-1 inh – tim10-1 yeast growth inhibition; S. cerevisiae tim10-1 ts strain growth, BacTiter-Glo, 24 h; inhibition, % at 20 µM; 330,000 compounds, 2.2% hits; AID 463190;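 active = inhibition of at least 40%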;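 also: mutant grown at 25 °C; 0% = DMSO wells with yeast and 100% = wells holding no yeast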
tim23-1 inh – growth inhibitors of tim23-1 mutant yeast. S. cerevisiae tim23-1 growth, BacTiter-Glo luminescence, 24 h. inhibition, % at 20 µM. 330,000 compounds, 1.3% hits. AID 463212;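 active = growth inhibition of the mutant yeast at or above 50%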;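 also: temperature-sensitive mutant grown at 25 °C; plate controls were DMSO-treated mutant yeast for no effect and medium wells lacking yeast for full effect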
SKKanGAS inh – inhibitors of SKKanGAS S. pyogenes growth in kanamycin (SK-promoter or general growth effect); AID 1662; BacTiter-Glo, 6 h; inhibition, % at 7.5 µM; 300,000 compounds, 1.3% hits;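 active = mean replicate score, as percent of positive control median, at least 50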;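 also: strain carries kanamycin resistance gene driven by streptokinase promoter and grows in 40 µg/ml kanamycin; loss of luminescence reflects streptokinase promoter inhibition or plain growth inhibition; 0% = median of DMSO wells and 100% = positive control at its reference dose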
PfHsp90 yeast 2 – growth inhibition of yeast expressing Plasmodium Hsp90. S. cerevisiae expressing PfHsp90, BacTiter-Glo ATP, 48 h; yeast lacking PDR1 and PDR3 efflux regulators. 310,000 compounds, 0.32% hits. AID 504621. inhibition, % at 9.4 µM;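 active = every replicate shows inhibition above about 80%, whatever the replicate mean, limit read from the data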;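 also: 0% = DMSO neutral controls and 100% = 20 µM radicicol positive controls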
TIM10 inh – TIM10 yeast growth inhibition | AID 463195 | S. cerevisiae TIM10 strain growth, BacTiter-Glo luminescence, 24 h | 330,000 compounds, 1.4% hits | inhibition, % at 10 µM;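 active = inhibition of 40% or more at the single tested concentration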;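 also: wild-type TIM10 isogenic control strain grown at permissive 25 °C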
Numbers without * were called inactive. The list is not random: actives were taken first. Their share in the collection is about 4.8%.

How did CCSc1nnc(NC(=O)c2ccccn2)s1 do in these assays?
NALP1 yeast inh: 24; tim10-1 inh: 32; tim23-1 inh: 6; SKKanGAS inh: 68*; PfHsp90 yeast 2: -18; TIM10 inh: 17

What do the screens show for `COc1ccc(NC(=O)CC2C(=O)N(C)C(=S)N2Cc2cccs2)cc1` (stereo not drawn)?
NALP1 yeast inh: 25; tim10-1 inh: 21; tim23-1 inh: 18; SKKanGAS inh: 3; PfHsp90 yeast 2: -2; TIM10 inh: -2

Results for CCOc1cc(/C=N/NC(=O)Cn2nc([N+](=O)[O-])cc2C)cc(Br)c1OCc1ccccc1F ?
NALP1 yeast inh: 8; tim10-1 inh: 12; tim23-1 inh: 3; SKKanGAS inh: 23; PfHsp90 yeast 2: 16; TIM10 inh: 6

What do the screens show for `COC(=O)c1cc(S(=O)(=O)NCCN2CCOCC2)cn1C`?
NALP1 yeast inh: 8; tim10-1 inh: 17; tim23-1 inh: 8; SKKanGAS inh: -2; PfHsp90 yeast 2: 9; TIM10 inh: 6

How did CCOc1ccc(N2C(=O)CS/C2=C(\C(Cl)=C(Cl)Cl)[N+](=O)[O-])cc1 do in these assays?
NALP1 yeast inh: 0; tim10-1 inh: 13; tim23-1 inh: 44; SKKanGAS inh: 29; PfHsp90 yeast 2: -28; TIM10 inh: 8

Results for COc1ccccc1N1CCN(CC(O)COc2ccc3c(c2)OCO3)CC1 (stereo not drawn) ?
NALP1 yeast inh: 23*; tim10-1 inh: 5; tim23-1 inh: -5; SKKanGAS inh: -10; PfHsp90 yeast 2: -31; TIM10 inh: -2

What do the screens show for `CC[C@H]1OC(=O)C[C@@H](O)[C@H](C)[C@@H](O[C@@H]2O[C@H](C)C[C@H](N(C)C)[C@H]2O)[C@@H](CC=O)C[C@@H](C)C(=O)C=C[C@]2(C)O[C@H]2[C@@H]1C`?
NALP1 yeast inh: 10; SKKanGAS inh: 111*

How did Cc1cccc(NC(=S)NC(=O)/C=C/c2ccco2)c1 do in these assays?
NALP1 yeast inh: 1; tim10-1 inh: 4; tim23-1 inh: 21; SKKanGAS inh: 3; PfHsp90 yeast 2: -20; TIM10 inh: -26

Results for O=C(O)C1=C[C@H](c2ccc(C(F)(F)F)cc2)C[C@H](OCc2ccc(CO)cc2)O1 ?
NALP1 yeast inh: 22*; tim10-1 inh: 19; tim23-1 inh: 21; SKKanGAS inh: 10; PfHsp90 yeast 2: -17; TIM10 inh: 15

Results for Cc1cc(N2CCCCC2)nc2ccc(NC(=O)c3ccc(Br)o3)cc12 ?
NALP1 yeast inh: 12; tim10-1 inh: -12; tim23-1 inh: 15; SKKanGAS inh: -26; PfHsp90 yeast 2: -19; TIM10 inh: -14

Results for COc1ccc(CC(=O)N(CC2CCCO2)c2nc3ccccc3s2)cc1 (stereo not drawn) ?
NALP1 yeast inh: 27; tim10-1 inh: 1; tim23-1 inh: -6; SKKanGAS inh: 3; PfHsp90 yeast 2: -16; TIM10 inh: 14

Results for Cc1ccccc1C(=O)Nc1ccccc1N1CCN(C(=O)c2ccccc2)CC1 ?
NALP1 yeast inh: 5; tim10-1 inh: 31; tim23-1 inh: 28; SKKanGAS inh: 55*; PfHsp90 yeast 2: 0; TIM10 inh: 3

How did Cc1ccc(S(=O)(=O)c2c(COC(=O)c3ccccc3Cl)c(-c3ccccc3)nn2C)cc1 do in these assays?
NALP1 yeast inh: 42*; tim10-1 inh: 6; tim23-1 inh: 13; SKKanGAS inh: -3; PfHsp90 yeast 2: -6; TIM10 inh: 7

How did Cc1sc2ncnc(SCC(=O)N3c4ccccc4Sc4ccc(Cl)cc43)c2c1C do in these assays?
NALP1 yeast inh: 25; tim10-1 inh: 22; tim23-1 inh: 19; SKKanGAS inh: 4; PfHsp90 yeast 2: -7; TIM10 inh: 6

How did Cn1nc(C(=O)Nc2cccc(S(N)(=O)=O)c2)c2ccccc2c1=O do in these assays?
NALP1 yeast inh: 40*; tim10-1 inh: 5; tim23-1 inh: -5; SKKanGAS inh: 0; PfHsp90 yeast 2: 11; TIM10 inh: -22

Results for CCCCCCCC(=O)NNC(=O)c1c(O)c2ccccc2n(CCC)c1=O ?
NALP1 yeast inh: -8; tim10-1 inh: -9; tim23-1 inh: 17; SKKanGAS inh: 111*; PfHsp90 yeast 2: 25; TIM10 inh: -4

Results for COc1ccc(C(=O)NCCOc2cccc(Oc3ccccc3)c2)cc1OC ?
tim10-1 inh: 1; tim23-1 inh: 19; PfHsp90 yeast 2: -16; TIM10 inh: -13

Results for Cc1cccc(C(=O)NC(=S)Nc2ccccc2C(=O)O)c1 ?
NALP1 yeast inh: -6; tim10-1 inh: 10; tim23-1 inh: 18; SKKanGAS inh: 6; PfHsp90 yeast 2: -29; TIM10 inh: 10

What do the screens show for `O=[N+]([O-])c1ccc(-n2cccn2)c(-c2nn[nH]n2)c1`?
NALP1 yeast inh: 31; tim10-1 inh: 5; tim23-1 inh: -4; SKKanGAS inh: -1; PfHsp90 yeast 2: -3; TIM10 inh: 2

Results for O=C(NNC(=O)c1cc(-c2ccc(Cl)cc2)nc2ccccc12)c1csc(N2CCOCC2)n1 ?
tim10-1 inh: 15; tim23-1 inh: 19; SKKanGAS inh: 60*; TIM10 inh: 6

Results for CC(C)c1ccc(C2CC(=O)c3cnc(NC(=O)c4ccco4)nc3C2)cc1 (stereo not drawn) ?
NALP1 yeast inh: 8; tim10-1 inh: 29; tim23-1 inh: 49; SKKanGAS inh: 3; PfHsp90 yeast 2: -6; TIM10 inh: 36

Results for CCOC(=O)c1[nH]ncc1CN1CCCC(C(=O)c2cc(Cl)ccc2OC)C1 (stereo not drawn) ?
NALP1 yeast inh: 33*; tim10-1 inh: -2; tim23-1 inh: 15; SKKanGAS inh: -8; PfHsp90 yeast 2: -15; TIM10 inh: -5

Results for CCCCC1CCC(c2nc(-c3ccccn3)no2)CC1 (stereo not drawn) ?
NALP1 yeast inh: 22; tim10-1 inh: 36; tim23-1 inh: 28; SKKanGAS inh: 61*; TIM10 inh: 30

Results for Cc1ccc(S(=O)(=O)N/N=C2/CC(c3ccccc3)Oc3ccccc32)cc1[N+](=O)[O-] (stereo not drawn) ?
NALP1 yeast inh: -2; tim10-1 inh: 20; tim23-1 inh: 14; SKKanGAS inh: 25; PfHsp90 yeast 2: -32; TIM10 inh: 28

What do the screens show for `O=C(c1cc(-c2ccccc2)nc2ccccc12)N1CCN(c2ccccc2O)CC1`?
NALP1 yeast inh: 28; tim10-1 inh: 30; tim23-1 inh: 40; SKKanGAS inh: 67*; PfHsp90 yeast 2: -44; TIM10 inh: 27

Results for CCc1nnc(NC(=O)c2ccc(S(=O)(=O)N3CCc4ccccc4C3)cc2)s1 ?
NALP1 yeast inh: 24; tim10-1 inh: 4; tim23-1 inh: -9; SKKanGAS inh: 11; PfHsp90 yeast 2: -13; TIM10 inh: 5

Results for CCc1ccc(NC(=O)CC2C(=O)N(c3cccc(C)c3)C(=O)N2C2CC2)cc1 (stereo not drawn) ?
NALP1 yeast inh: 7; tim10-1 inh: 20; tim23-1 inh: 19; SKKanGAS inh: 3; PfHsp90 yeast 2: -20; TIM10 inh: 12

How did Cc1ccc(OCCCCNC2CCCC(C)C2C)c(C)c1 (stereo not drawn) do in these assays?
NALP1 yeast inh: 30*; tim10-1 inh: -1; tim23-1 inh: -59; SKKanGAS inh: -4; PfHsp90 yeast 2: -3; TIM10 inh: -3

What do the screens show for `CCOC(=O)N1CCN(S(=O)(=O)c2ccc(C(=O)N(CCCN(C)C)c3nc4cc(OC)ccc4s3)cc2)CC1`?
tim10-1 inh: 21; tim23-1 inh: 14; SKKanGAS inh: 21; TIM10 inh: 13
